Among all 48,000 compounds or so, about 13,000 (27%) showed an effect of 50% or more. The list shows a part of the results.

The assay has as its system Wolbachia pipientis. The assay is described as follows: Anti-Wolbachia Cell-Based Screen. The note with it: 5 µM. It counts as functional. Also on record: scale not given: in the data most compounds retested in dose-response had high values.
Turning to `COc1cc(N2CCCC(c3nccn3CCN(C)C)C2)nc(N)n1` (stereo not given), the “Percent Effect” value is on record as -7.598%.
For `CC(C)(O)c1cc(CC2(NCc3ccco3)COC2)no1` the value was -7.158%.
As for `O=C(NC1CC1)c1nc2c(o1)CN(c1ncccn1)C2`, the figure is -9.105%; as for `O=c1[nH]c(NC2CCCC2)nc2nccc(-c3ccco3)c12`, 15.07%; as for `CCc1nc(NCC(=O)N2CCOCC2)c2c(n1)c(C)nn2CC`, 7.048%.
`O=C(NCC1CCN(CCc2ccccc2)C1)NCC1(O)CCC1` (stereo not given): the “Percent Effect” value is reported as -8.264%.
For `CCc1nc(CCNC(=O)Nc2cc(C(N)=O)sc2C)cs1`, the “Percent Effect” value was 34.11%.
As for `COc1ccc(OC)c(C(O)CN2CCN(c3cccc(C)c3)CC2)c1` (stereo not given), the figure is 116.6%; as for `NC(=O)NC(=O)CCn1ccc(-c2ccc(F)cc2)n1`, -9.81%.
For `Cc1cc(CN(C)C(=O)CN2CCCCCC2=O)no1` the value was 104.9%; for `O=C(O)C(F)(F)F.O=C1[C@H]2CN(CC3CCOCC3)C[C@H]2CN1Cc1cccc(F)c1`, -3.595%.
`O=C(NCCc1ccccn1)NC1CCN(c2ncccn2)CC1`: the “Percent Effect” value is recorded as 4.674%.
`Clc1ccc(C2NCCc3cc4c(cc32)OCCO4)cc1` (stereo not given): the “Percent Effect” value turned out to be 60.9%.
For the molecule `Cc1cnn(CC2CN(Cc3nnc(-c4ccccc4)o3)CCO2)c1` (stereo not given), the “Percent Effect” value was found to be 113.1%.
Turning to `CC(C)c1cc(C(=O)NCC2CCCN(C(C)C)C2)n(C)n1.Cl` (stereo not given), the “Percent Effect” value worked out at 153.6%.
For `CCn1ncnc1CN(C/C=C/c1ccccc1)CCOC` the value was 8.107%; for `c1ccc(CN2CCC(CCNc3ncnc4c3CCNCC4)C2)cc1` (stereo not given), 82.99%; for `CC1(C)CNC(=O)c2nc(CCCN3CCCC3)[nH]c2C1`, -5.112%.
For the molecule `O=C(O)C1(n2cccn2)CCN(Cc2nc(-c3ccccc3)no2)CC1`, the “Percent Effect” value was -13.7%.
Turning to `Cn1cc(-c2c(C#N)c(N)nc3c2CCc2[nH]ccc2-3)cc1C#N`, the “Percent Effect” value worked out at -2.103%.
Take `CCc1ccc2occ(CC(=O)N3CCC4(CCCN(C)C4=O)C3)c2c1` (stereo not given): the “Percent Effect” value is given as -37.19%.
`CC(C)=CCS(=O)(=O)Cc1nc(C(C)C)no1`: the “Percent Effect” value is given as -0.5421%.
For `Cc1cnc(N2CCOC3(CCCN(c4ncccn4)C3)C2)nc1` (stereo not given), the “Percent Effect” value came to -13.37%.
Turning to `CCN1CCN(C(=O)C2CCCc3[nH]ncc32)CC1` (stereo not given), the “Percent Effect” value is listed as -17.44%.
Turning to `CCCNCc1cn(Cc2ccccc2)nc1-c1cccnc1.Cl`, the “Percent Effect” value is recorded as -0.3485%.
For the molecule `COc1ccc(Br)cc1CCC(=O)N1CCCC1`, the “Percent Effect” value was -8.693%.
With `CCc1noc(C(C)N(C)CC(=O)Nc2ccc(C)cc2)n1` (stereo not given), the “Percent Effect” value is listed as 3.049%.
`COc1ccc(S(=O)(=O)NCCCc2ccc(N(C)C)cc2)cc1Cl`: the “Percent Effect” value is listed as 10.52%.
`Cn1cccc1C(=O)N1CC[C@H]2[C@@H]1CCC(=O)N2c1ccccc1`: the “Percent Effect” value is -9.424%.
`CN1CCCN(C(=O)c2cc3c(s2)CCN3C(=O)c2ccccc2)CC1`: the “Percent Effect” value was -3.728%.
As for `CC(=O)N1Cc2ccccc2OC2(CCN(C(=O)C3CCOC3)CC2)C1` (stereo not given), the “Percent Effect” value is 188.7%.
For the molecule `COc1ccc(OC)c(CCNC(=O)CCC2CCCO2)c1` (stereo not given), the “Percent Effect” value is given as 18.05%.
Consider `CN1CCN(S(=O)(=O)c2ncn(C)c2Cl)CC1`, for which the “Percent Effect” value is 8.331%.
For `Cn1c(CO)nnc1SCc1c(F)cccc1Br` the value was 6.099%; for `Cc1ccc(CN(C)C(=O)c2cc3c(c(S(N)(=O)=O)c2)CCC3)o1`, -13.85%; for `Cc1nc2ccccc2c(=O)n1Cc1nnnn1C1CC1`, -4.17%.
Turning to `CCCc1nnc(NC(=O)N2CCCC(NC(C)=O)C2)s1` (stereo not given), the “Percent Effect” value was -6.221%.
With `Cc1ccc(N2CCC(NC(C)c3ccc(C)o3)CC2)nc1` (stereo not given), the “Percent Effect” value was 5.031%.
On to `c1cc(CN2CCC(c3ccnc4nccn34)C2)ccn1` (stereo not given), for which the “Percent Effect” value was 128.4%.
As to `CSc1nccc(N2CCC(=O)N(CC3CC3)C(C(C)C)C2)n1` (stereo not given), the “Percent Effect” value is given as 8.272%.
`CN(C)CC(=O)N1CCC2(CC(=O)N(c3cccc(C#N)c3)C2)C1.O=C(O)C(F)(F)F` (stereo not given): the “Percent Effect” value turned out to be -15.58%.
On to `Cc1ncc(CNC(=O)CCc2c(C)noc2C)c(C2CCCN2C)n1` (stereo not given), for which the “Percent Effect” value was found to be 116.8%.
With `CCC(NC(=O)C1CCN(S(C)(=O)=O)CC1)c1ccc(OC)c(C)c1` (stereo not given), the “Percent Effect” value was -3.123%.
Consider `Cc1ccsc1CN1CCC(c2cc(C(C)C)n[nH]2)CC1`, for which the “Percent Effect” value is given as 15.3%.
With `O=C(c1ccc(C2CCCN2C(=O)c2ccoc2)s1)N1CCOCC1` (stereo not given), the “Percent Effect” value is reported as -19.01%.
For `O=C1CN(Cc2cn(C3CCN(C4CSCCSC4)CC3)nn2)CCN1`, the “Percent Effect” value is listed as 9.418%.
`CCCc1cc(=O)[nH]c2nnc(SCC(N)=O)n12`: the “Percent Effect” value is reported as 23.5%.
Regarding `Cc1noc(C)c1-c1cncc(CC2CCN(C(=O)c3cc[nH]n3)C2)n1` (stereo not given), the “Percent Effect” value is 110.9%.
For `CN(C)C(=O)CS(=O)(=O)Cc1cc(Cl)c2c(c1)OCCO2`, the “Percent Effect” value is listed as 128.9%.
As to `Cc1noc(C(C)N2CCN(CCc3ccncc3)CC2)n1` (stereo not given), the “Percent Effect” value was -4.658%.
On to `CCC(CC)CS(=O)(=O)NC(=O)C1CCCC1`, for which the “Percent Effect” value is given as -11.88%.
As for `Cc1cc(Nc2ccc(F)cn2)cc(C2CCN(Cc3ncc[nH]3)C2)n1` (stereo not given), the figure is 87.11%; as for `Cn1nc2c(cc1=O)CN(Cc1nc(-c3cccs3)no1)CC2`, -4.413%.
Turning to `COCCNc1nc(-c2ccc(S(=O)(=O)N3CCCCCC3)cc2)cs1`, the “Percent Effect” value is given as -3.577%.
In the case of `O=C(NCCOc1cccc(Cl)c1)C1CC(=O)N(CC2CC2)C1` (stereo not given), the “Percent Effect” value turned out to be -4.254%.
On to `COCC1CN(S(=O)(=O)Cc2ccc(C)cc2)Cc2c1cnn2C.O=C(O)C(F)(F)F` (stereo not given), for which the “Percent Effect” value stood at -11.46%.
Turning to `CCn1nc(C)c(C(C)NC(=O)c2cnc(N(C)C)nc2C)c1C` (stereo not given), the “Percent Effect” value is recorded as 101.2%.
Take `Nc1c(N2CCOCC2)ncnc1N1CCOCC1`: the “Percent Effect” value is 121.8%.
Consider `CC(C)(C)OC(=O)N[C@H]1CCN(C(=O)c2cc(Cl)c[nH]2)C1`, for which the “Percent Effect” value is reported as -15.92%.
In the case of `Cc1nc(CN2C(=O)CCC23CCN(Cc2ccccn2)CC3)cs1.O=C(O)C(F)(F)F.O=C(O)C(F)(F)F`, the “Percent Effect” value is 113.7%.
As for `c1cncc(O[C@H]2COCCN(CC3CC3)C2)c1`, the figure is -6.13%; as for `OC1CCN(Cc2ccc(CNc3ncc(Cl)cc3F)cc2)CC1`, 12.54%.
As for `CC(C)Oc1cc(N2CC[C@H](CO)[C@@H](O)C2)nc(N)n1`, the figure is -19.56%; as for `c1ccc(CCCC2CN(Cc3ncc[nH]3)CCO2)cc1` (stereo not given), 98.97%.
Consider `CCCc1nc(CNc2nc(C)nc3oc(C)nc23)cs1`, for which the “Percent Effect” value stood at -12.23%.
Consider `CCC(Nc1ccc(Oc2ccccc2OC)cc1)C(N)=O` (stereo not given), for which the “Percent Effect” value was 11.69%.
Turning to `CCN(CC)c1ncc2c(c1C(=O)O)CCN(C1CCOC1)C2.O=C(O)C(F)(F)F` (stereo not given), the “Percent Effect” value is recorded as 12.85%.
As for `O=C(C[C@@H]1COC[C@H]2CN(C3CCCC3)C[C@@H]12)NCc1cccnc1.O=C(O)C(F)(F)F.O=C(O)C(F)(F)F`, the “Percent Effect” value amounted to 105.3%.
With `CC(=O)c1cc(C(=O)N2CCC3(CC2)Nc2ccccc2NC3=O)cs1`, the “Percent Effect” value turned out to be 16.29%.
For `CC(C)Oc1ccccc1CNC(=O)c1[nH]ncc1Br`, the “Percent Effect” value was 24.22%.
With `CN(Cc1ccco1)C(=O)CN1C(=O)c2ccccc2C1=O`, the “Percent Effect” value worked out at 72.08%.
As for `Cc1ccc(CC(NC(=O)CCS(C)(=O)=O)c2ccccn2)cc1` (stereo not given), the “Percent Effect” value is reported as -19.62%.
With `CCc1ccc(CN(C)c2ccc(-c3nc(COC)no3)cn2)nc1`, the “Percent Effect” value is -21.07%.
Consider `COc1ccc2nnc(CCCC(=O)Nc3nc4c(s3)CCC4)n2n1`, for which the “Percent Effect” value is reported as 114%.
Take `CC(C(=O)N1CCN(CCOc2ccccc2)CC1)n1cncn1` (stereo not given): the “Percent Effect” value amounted to -7.881%.
As to `N[C@H]1CN(C(=O)CCc2ccccn2)C[C@@H]1c1ccccc1`, the “Percent Effect” value is given as 8.322%.
For `COc1ncccc1CNCc1c(C(C)C)nn(C)c1Cl`, the “Percent Effect” value is -10.74%.
Regarding `COc1ccccc1[C@@H]1CN(CC2CCC2)C[C@H]1C(=O)O`, the “Percent Effect” value was -30.09%.
As for `CC(C)(C)c1coc([C@@H]2COCCN2Cc2ccccc2)n1`, the “Percent Effect” value was found to be -6.681%.
Turning to `O=C(O)C(F)(F)F.O=C(O)C(F)(F)F.O=C(c1ccncc1F)N1Cc2nc(CN3CCCCC3)oc2C1`, the “Percent Effect” value came to -18.26%.
Turning to `CCOCCCC(=O)NC1CCN(C(C)c2ccccc2)CC1` (stereo not given), the “Percent Effect” value is recorded as -0.8786%.
Regarding `CSC1(CNC(=O)NCc2sccc2C)CCOCC1`, the “Percent Effect” value is reported as -11.79%.
As for `CN(C)c1cccc(C2CCCN2c2nc3c(cnn3C)c(=O)[nH]2)c1` (stereo not given), the figure is 1.208%; as for `OCC1(O)CCCN(Cc2noc(-c3ccccc3)n2)CC1` (stereo not given), 104.1%; as for `Cc1nc(O)cc(CN2C[C@H](NC(=O)C3CCC3)[C@@H](C3CC3)C2)n1`, -31.53%.
In the case of `Cn1nccc1-c1nc2c(cc1C(=O)O)CCN(C(=O)C1CC1)CC2.O=C(O)C(F)(F)F`, the “Percent Effect” value is reported as -10.62%.
In the case of `COc1ccc2c(c1)CCCC2CC(=O)NCC(=O)O` (stereo not given), the “Percent Effect” value turned out to be -14.49%.
As to `CN1CCCN(C[C@@H]2CN(c3nc(C(N)=O)cs3)C[C@@H]2CO)CC1`, the “Percent Effect” value was found to be 120.2%.
On to `Cc1ccc(N2CC[C@H]3CN(C(=O)c4ccn(C)n4)C[C@H]3C2)nn1.O=C(O)C(F)(F)F`, for which the “Percent Effect” value was -19.75%.
Regarding `Cn1cc(CN2CCS(=O)(=O)C(C)(C)C2)cn1`, the “Percent Effect” value is on record as 112.3%.
For the molecule `CC(C)c1csc(C2CCCN(C(=O)Cn3ccccc3=O)C2)n1` (stereo not given), the “Percent Effect” value is on record as -10.1%.
As for `CC(=O)Nc1nc(CN2CCCCC2Cn2cncn2)cs1` (stereo not given), the figure is 101%; as for `CC(=O)NC(C)C1=CCCN(Cc2ccc(C(=O)O)cc2)C1` (stereo not given), -17.16%.
On to `CC(O)CN1CCC(CN(C)Cc2cc(F)cc3cccnc23)CC1` (stereo not given), for which the “Percent Effect” value is recorded as -9.016%.
In the case of `Cn1ncc2c(=O)[nH]c(CN3CCCC3CC(C)(C)C)nc21` (stereo not given), the “Percent Effect” value was found to be 114.1%.
For the molecule `Cc1ccc(N2CCO[C@H]3CN(C(=O)c4cccc(C)n4)C[C@H]32)nn1`, the “Percent Effect” value is 104.4%.
In the case of `COCCN1CCC(CNC(=O)C2(c3cccc(C)c3)CC2)CC1`, the “Percent Effect” value turned out to be 2.355%.
For `Cc1ccc(CN2CCCC23Cc2ccccc2CNC3=O)cc1` (stereo not given), the “Percent Effect” value was determined as 128.7%.
As for `CC1CCN(CCNC(=O)C2CCN(S(N)(=O)=O)CC2)CC1`, the figure is -8.736%; as for `c1cc(-c2cnc(NC3CC3)nc2[C@@H]2CCCO2)ccn1`, 175.9%.
`CNC(=O)CC1CCN(Cc2nc(-c3ccc(SC)cc3)oc2C)CC1`: the “Percent Effect” value is given as -19.45%.
Turning to `CCc1nc(CCn2ccnc2-c2nccn2C)no1`, the “Percent Effect” value is -9.052%.
As for `CCc1cccc2cc(CN)c(=O)[nH]c12`, the “Percent Effect” value is recorded as 94.88%.
For `N#Cc1ccccc1N1CCCN(C(=O)NCc2cc[nH]n2)CC1` the value was 136.7%; for `Cc1ncc(-c2ccnc(NC3CC3)n2)c(-c2cccnc2)n1`, 88.62%.

These data come from ChEMBL document CHEMBL3988442, “University of Dundee, Small-Polar-MMV Screening Library” (2021).
